The record followed here is PubChem BioAssay AID624297 (National Center for Advancing Translational Sciences (NCATS), 2012).

Structures are written as SMILES. The campaign covered roughly 340,000 compounds. About 6,200 (1.8%) were called active. A call without a number means that no potency is given here. Another 10% or so got no clear call; they are omitted. Calls come from the whole dose curve; as a rule, active = well fitted activation curve with a large enough effect; inconclusive = small, poorly fitted or top-dose-only effect; inactive = no such curve, though single readings can be large or run the other way. The sample as a whole holds a higher share of actives than the screen did.
Potency is the fitted concentration of half-maximal effect.

The nature of the assay: A quantitative high throughput screen for small molecules that induce DNA re-replication in SW480 colon adenocarcinoma cells. Note: nearly all actives have a fitted effect of over 55% in size. Particulars: Hoechst DNA content imaging, 48 h; series mostly up to 46.1 µM. A digest of the protocol: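 Per well, 250 cells were exposed to pinned compound for 48 hr. Nuclear DNA was visualised with Hoechst (40 min, 37 C) and total object intensity recorded by fluorescence scanning.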
As for `Clc1ccc(CN2CCN(/N=C/c3cccnc3)CC2)cc1`, the Potency result is “inactive”.
With `CC(C)(C)OC(=O)CNC(=O)c1[nH]cnc1C(=O)N[C@@H](CCCCN)C(=O)OC(C)(C)C`, the Potency entry was “inactive”.
As for `CCOc1ccc2nc(Nc3nc4ccc(NC(C)=O)cc4s3)sc2c1`, the Potency is 18.4 µM (active).
Regarding `O=C(CN1C(=O)NC2(CCCC2)C1=O)OCCOc1ccc(F)cc1`, the Potency result is “inactive”.
For the compound `COc1cc2[nH]c(O)c(C=O)c2cc1OC`, the Potency entry is “inactive”.
For `Cc1ccc(S(=O)(=O)N2CCCCC2)cc1NC(=O)CCNC(=O)c1ccccc1`, the Potency result was “inactive”.
Same read-out and setting: the entry for `C[C@H]1CN([C@@H](C)CO)C(=O)Cc2cc(NS(C)(=O)=O)ccc2O[C@@H]1CN(C)CC1CC1` is “inactive”; for `CN(C)S(=O)(=O)c1cccc(NC(=S)NCc2ccc3c(c2)OCO3)c1` it is “inactive”; for `Cc1ccc(NC(=O)C(C)OC(=O)C2CC3CCCC(C2)C3=O)cc1S(=O)(=O)N1CCOCC1` (stereo not given) it is “inactive”.
As to `CN(C)C(CNC(=O)c1cc2ccccc2o1)c1ccccc1` (stereo not given), the Potency result was “inactive”.
Regarding `Cc1cc(=O)oc2cc(OCC3CC(c4ccccc4Cl)=NO3)ccc12` (stereo not given), the Potency was 3.66 µM (active).
For the compound `CN(C)c1ccc(Nc2c3c4c(cccc4n(C)c2=O)C(=O)c2ccccc2-3)cc1`, the Potency is 7.31 µM (active).
In the case of `O=C(Cn1cnc2ccccc2c1=O)NNC(=O)c1ccccc1F`, the Potency result was “inactive”.
With `O=C(c1ccc2c(c1)C(=O)N(Cc1ccncc1)C2=O)N1CCN(S(=O)(=O)c2ccc(OC(F)(F)F)cc2)CC1`, the Potency entry was “inactive”.
With `CC(NC(=O)C(=O)N/N=C/c1ccc(Cl)cc1)c1ccccc1` (stereo not given), the Potency entry is “inactive”.
As to `CS(=O)(=O)Nc1ccccc1C(=O)OCC(=O)NC1CC1`, the Potency result is “inactive”.
Turning to `CC(CNC(=O)Cn1cnc2c(OCc3ccccc3)ncnc21)c1ccccc1` (stereo not given), the Potency result is “inactive”.
Still for that read-out and setting: the entry for `C=CCC[C@@H](Cc1ccc(F)cc1)C(=O)OC[C@@H](C)NC(=O)[C@H](CC=C)CC(=O)N(CCO)Cc1ccccc1` is “inactive”.
For `COc1ccc(C2=NOC(C(=O)NCc3ccco3)C2)cc1OC` (stereo not given), the Potency was 13 µM (active).
For `Cn1nnnc1SCC(=O)Nc1cccc(S(=O)(=O)N2CCCCC2)c1`, the Potency entry was “inactive”.
`COc1ccc(N2CCN(C(CNS(=O)(=O)c3ccc(C)cc3)c3ccccc3)CC2)cc1` (stereo not given): the Potency entry is “inactive”.
The same measure, in the same setting: the entry for `COc1cc(C(=O)CCc2ccc3c(c2)OCO3)cc(OC)c1OC` is “inactive”.
As to `CCOc1ccc(S(=O)(=O)Nc2ccc(OC)nc2)cc1`, the Potency entry is “inactive”.
Turning to `C#CCOCCOCCOCCNc1nc(N2CCN(C(=O)Cn3cc(CCO)nn3)CC2)nc(N2CCN(C(=O)[C@H](CCCCN)n3cc(CCCC)nn3)CC2)n1`, the re-replication activation was 7.81% [at 9.22 µM] (inactive).
As for `O=C(NCCCN1CCOCC1)c1cn(-c2ccccc2)nc1-c1ccc(F)cc1`, the Potency entry was “inactive”.
Same read-out and setting: the same measure for `O=C(Cc1ccc(Br)cc1)N1CCN(c2ccccn2)CC1`: “inactive”; for `COc1ccc2ccccc2c1/C=N/NC(=O)c1cc(C)[nH]n1`: “inactive”.
As to `COc1ccc(CC(=O)N/N=C/c2cc([N+](=O)[O-])cc(Br)c2O)cc1`, the Potency result is “inactive”.
As for `CCN1CCN(C(c2cccnc2)c2cc(Cl)c3cccnc3c2O)CC1` (stereo not given), the Potency was 20.6 µM (active).
Consider `CCCCN1CC(CO)Oc2cccc(F)c2S1(=O)=O` (stereo not given), for which the Potency entry is “inactive”.
Consider `CCCNC(=O)c1c(N)n(-c2ccc(S(N)(=O)=O)cc2)c2nc3ccccc3nc12`, for which the Potency was 0.82 µM (active).
Regarding `COC(=O)CC(CC(=O)OC)n1cccc1`, the Potency entry was “inactive”.
With `COc1ccc(N2C(=O)/C(=C\c3ccco3)N=C2SCC(N)=O)cc1Cl`, the Potency was 18.4 µM (active).
Take `Cn1c(N)c(C(=O)COC(=O)c2ccc3ccccc3c2)c(=O)n(C)c1=O`: the Potency entry was “inactive”.
For `Cc1ccc(-c2ccnc3[nH]n(-c4ccccc4)c(=O)c23)cc1`, the Potency entry was “inactive”.
Turning to `Cc1ccc(SCc2c(C(=O)N/N=C/c3cccnc3)nnn2-c2nonc2N)cc1`, the Potency entry was “inactive”.
In the case of `COc1ccc(-c2ccc3c(c2)[C@@H]2C[C@H](N(C)S(=O)(=O)c4ccccc4)[C@H]([C@H](C)O)C(=O)N2CC3)cc1`, the Potency result is “inactive”.
On to `COc1ccc(CNC(=O)C[C@H]2C[C@H](C(=O)N3CCOCC3)[C@@]3(CCC4CCCC4)c4[nH]c5ccc(Cl)cc5c4CCN3C2=O)cc1OC`, for which the Potency result was “inactive”.
Take `CCCn1c(=O)c(-c2ccccc2)c(O)c2ccccc21`: the Potency result is “inactive”.
As for `COc1ccc(CNCCCn2cnc3c(OCc4ccccc4)ncnc32)cc1`, the Potency entry is “inactive”.
As for `Cc1csc(=O)n1CC(=O)Nc1ccc(S(C)(=O)=O)cc1`, the Potency entry is “inactive”.
On to `COc1ccc2c(CC(=O)NNC(=O)c3ccccc3F)coc2c1`, for which the Potency entry was “inactive”.
Consider `CCc1ccc(C(CNc2nc(C(F)(F)F)nc3ccccc23)N(C)C)cc1` (stereo not given), for which the Potency is 20.6 µM (active).
Take `CCCCN(Cc1ccccc1)C(=O)C1CCN(Cc2sccc2C)CC1`: the Potency is 14.6 µM (active).
For `NC(=S)NN=C1CCCC(C(F)(F)F)C1` (stereo not given), the Potency result is “inactive”.
Same read-out and setting: the same measure for `CCOC(=O)c1ccc(NC(=O)c2cccnc2)cc1`: “inactive”; for `C=CC(=O)Nc1ccc(Nc2ccnc(Nc3ccc(N4CCN(C)CC4)cc3)n2)cc1`: “inactive”; for `O=C(Nc1cccc2cccnc12)c1cccc(Cl)c1`: “inactive”.
On to `O=C(O)C1C2C=CC(O2)C1C(=O)Nc1ccccn1` (stereo not given), for which the Potency entry was “inactive”.
On to `O=C(NC1=CC(=O)c2ccccc2C1=O)c1ccccc1`, for which the Potency was 5.8 µM (active).
For the compound `CCN1C[C@@H]2[C@@H]3C(=O)N(Cc4ccccc4)C(=O)[C@@H]3[C@](C)(C1=O)N2C(=O)c1ccc(C(C)(C)C)cc1`, the Potency entry is “inactive”.
Still for that read-out and setting: the entry for `COc1ccccc1CNC(=O)c1ccc(Cl)c(S(=O)(=O)N2CCCC2)c1` is “inactive”.
For `CN1CCN(/N=C/c2ccc(-c3ccc([N+](=O)[O-])cc3)o2)CC1`, the Potency result is “inactive”.
On the same count and under the same terms, the entry for `O=C1C=CN2CCCC2CC1` (stereo not given) is “inactive”; for `CCOC(=O)C(C)n1cnc2c(nnn2-c2cccc(OC)c2)c1=O` (stereo not given) it is “inactive”.
The same measure, in the same setting: the same measure for `CCn1c(=N)c(S(=O)(=O)c2ccc(F)cc2)cc2c(=O)n3ccccc3nc21`: 20.6 µM (active); for `NS(=O)(=O)c1cccc(NC(=O)COC(=O)c2cc([N+](=O)[O-])ccc2N2CCCC2)c1`: “inactive”.
On the same count and under the same terms, the entry for `CN1CCN(C(=O)c2ccc(-c3ccc(Br)cc3)o2)CC1` is “inactive”; for `COc1ccccc1N1CCN(CC(=O)NC(=O)NCc2ccco2)CC1` it is 5.8 µM (active).
For `COc1ccc(N=C(C)c2sc3ccccc3c2O)cc1`, the Potency entry is “inactive”.
Turning to `CN(C)CCNC(=O)c1[nH]nc2c1CCc1ccccc1-2`, the Potency result was “inactive”.
For `O=C(COC(=O)CN1C(=O)C2CCCCC2C1=O)Nc1ccc(F)c(F)c1F` (stereo not given), the Potency result was “inactive”.
Consider `CC1(C)C(=O)CCC2(C)C1=CCC1C2C(=O)CC2(C)C1CCC2(O)C(=O)CO` (stereo not given), for which the Potency result is “inactive”.
The same measure, in the same setting: the entry for `CC(C)C(=O)N1CCN(c2nc(-c3ccccc3)c3c(c2C#N)CC(C)(C)OC3)CC1` is “inactive”.
On the same count and under the same terms, the same measure for `CCC(=O)Nc1sc(C(=O)Nc2ccccc2)c(C)c1C(=O)OC`: 20.6 µM (active); for `OCC(O)C1OCOC(C(O)CO)C1O` (stereo not given): “inactive”; for `Cc1[nH]n(-c2ccc([N+](=O)[O-])cc2)c(=O)c1C=NCCN1CCN(C(=O)c2ccccc2F)CC1`: “inactive”.
In the case of `CCC(C)c1ccc(NC(=O)COC(=O)C2CCCC2)cc1` (stereo not given), the Potency result is “inactive”.
On the same count and under the same terms, the same measure for `CCCOc1ccccc1C1CC(=O)Nc2cc3c(cc21)OCO3` (stereo not given): 3.66 µM (active); for `O=C(NCCN1CCOCC1)c1ccc(/C=C2\Sc3ccccc3N(Cc3ccc(F)cc3)C2=O)cc1`: “inactive”.
